Source: PubChem BioAssay AID720606 (Broad Institute, 2013)
Records with an inconclusive call do not appear. Activity calls are given as the source filed them.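 Rule for the calls: active = all three timepoint tests show falling viability with half-maximal potency at or below twice the top dose; inconclusive = timepoint tests disagree on the call; inactive = all timepoint tests inactive.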

Assay: LOX IMVI melanoma resazurin viability loss, dose response, HRAS target identification, cell-based, Alamar Blue fluorescence, 8/24/48 h, dry powder (AID 720606)

Compound | outcome
CCC(=O)N(c1ccc(OC)c(Cl)c1)C(C(=O)NCCc1ccccc1)c1cccs1 (configuration not stated) | inactive
Cc1onc(C(=O)N2CCN(C(c3ccncc3)c3ccncc3)CC2)c1[N+](=O)[O-] | inactive
